The campaign covered roughly 39,000 compounds. About 1,500 (3.8%) were called active. The list comes from a sample in which actives are over-represented; it also holds similar structures and randomly drawn compounds.

The values below come from the antibiotic and cytotoxicity screens of Wong et al. (2023).

For the experiment, the system named is HSkMC (human skeletal muscle cells). The experiment is described as follows: cytotoxicity call (relative viability < 0.9). Conditions: 10 µM.
On to `C[C@@H]1CN([C@H](C)CO)C(=O)c2cc(NC(=O)c3ccncc3)ccc2O[C@H]1CN(C)Cc1ccc(Oc2ccccc2)cc1`, for which the cytotoxicity call is “inactive”.

For the compound `Cc1noc(C)c1S(=O)(=O)Nc1ccc2c(c1)C(=O)N([C@H](C)CO)C[C@H](C)[C@@H](CN(C)Cc1ccc(Cl)c(Cl)c1)OCCCC[C@H](C)O2`, the cytotoxicity call was “inactive”.

For `C[C@H](CO)N1C[C@H](C)[C@@H](CN(C)Cc2ccc(C(F)(F)F)cc2)Oc2ccc(NC(=O)C3CCCCC3)cc2CC1=O`, the cytotoxicity call was “inactive”.

For `C[C@@H]1CCCCO[C@@H](CN(C)S(=O)(=O)c2ccc(F)cc2)[C@H](C)CN([C@H](C)CO)C(=O)c2cc(NC(=O)Nc3ccc4c(c3)OCO4)ccc2O1`, the cytotoxicity call is “inactive”.

Take `COc1ccccc1C(=O)Nc1ccc2c(c1)C(=O)N(C)[C@@H]1CC[C@@H](CC(=O)NCc3ccc(Cl)c(Cl)c3)O[C@@H]1CO2`: the cytotoxicity call is “inactive”.

`C=C(/C=C/CNS(=O)(=O)c1ccc(C)cc1)[C@H](O)[C@H]1CCCN1S(=O)(=O)c1ccccc1[N+](=O)[O-]`: the cytotoxicity call is “inactive”.

On to `Cc1cccc[n+]1C`, for which the cytotoxicity call is “inactive”.

As to `COc1ccc(S(=O)(=O)N[C@H]2CC[C@@H](CC(=O)N3CCN(c4ccccc4)CC3)O[C@@H]2CO)cc1`, the cytotoxicity call was “inactive”.

In the case of `Cc1ccc(-c2cnc3c(c2)C(=O)N([C@@H](C)CO)C[C@H](C)[C@@H](CN(C)C(=O)Cc2ccncc2)O3)cc1`, the cytotoxicity call is “inactive”.

As to `C[C@@H]1CN([C@H](C)CO)C(=O)c2cc(NC(=O)Nc3ccc4c(c3)OCO4)ccc2O[C@H]1CN(C)C(=O)Nc1cccc2ccccc12`, the cytotoxicity call is “inactive”.

For `C[C@H](CO)N1C[C@H](C)[C@H](CN(C)CC2CC2)Oc2c(NS(=O)(=O)c3ccccc3)cccc2C1=O`, the cytotoxicity call was “inactive”.

`NCc1cn(-c2ccccc2)nc1C12CC3CC(CC(C3)C1)C2`: the cytotoxicity call is “active”.

Take `C[C@@H]1CN([C@H](C)CO)C(=O)c2cc(N(C)C)ccc2O[C@@H](C)CCCCO[C@H]1CN(C)Cc1ccc(C(=O)Nc2ccccc2N)cc1`: the cytotoxicity call is “inactive”.

`C[C@H](CO)N1C[C@H](C)[C@@H](CN(C)C(=O)Nc2ccc3c(c2)OCO3)Oc2c(NC(=O)Nc3ccc(C(F)(F)F)cc3)cccc2C1=O`: the cytotoxicity call was “active”.

As to `COCCOC(=O)N1C(=O)[C@@]2(c3cc(C#Cc4ccc(OC)cc4)ccc31)[C@H](c1ccc(OCCO)cc1)N1[C@H](c3ccccc3)[C@H](c3ccccc3)OC(=O)[C@H]1[C@@H]2C(=O)NC[C@H](O)c1ccccc1`, the cytotoxicity call was “inactive”.

For the compound `C[C@@H]1CN([C@H](C)CO)C(=O)c2cc(NC(=O)Nc3ccccc3)ccc2O[C@@H](C)CCCCO[C@H]1CN(C)Cc1ccc(Cl)c(Cl)c1`, the cytotoxicity call was “active”.

Regarding `CC(C)NC(=O)Nc1ccc2c(c1)C(=O)N([C@@H](C)CO)C[C@@H](C)[C@H](CN(C)Cc1ccc3c(c1)OCO3)O2`, the cytotoxicity call was “inactive”.

As for `C[C@@H]1CCCCO[C@@H](CN(C)Cc2ccc3c(c2)OCO3)[C@H](C)CN([C@@H](C)CO)C(=O)c2cc(NC(=O)Nc3cccc4ccccc34)ccc2O1`, the cytotoxicity call was “inactive”.

For `C[C@H](CO)N1C[C@H](C)[C@H](CN(C)CC2CC2)OCCCC[C@H](C)Oc2ccc(NC(=O)Nc3cccc4ccccc34)cc2C1=O`, the cytotoxicity call was “inactive”.

For `COC(=O)C1=C(C)NC(C)=C(C(=O)OCCN(C)Cc2ccccc2)C1c1cccc([N+](=O)[O-])c1.Cl` (stereo unspecified), the cytotoxicity call is “inactive”.

On to `C[C@@H]1CCCCO[C@H](CN(C)S(=O)(=O)c2cccs2)[C@H](C)CN([C@@H](C)CO)C(=O)c2cc(NC(=O)Nc3ccc(C(F)(F)F)cc3)ccc2O1`, for which the cytotoxicity call is “active”.

Take `C[C@@H]1CN([C@H](C)CO)C(=O)c2cc(NS(=O)(=O)c3ccccc3)ccc2O[C@@H]1CN(C)S(=O)(=O)c1cccs1`: the cytotoxicity call was “inactive”.

Regarding `C[C@H]1CN([C@@H](C)CO)C(=O)Cc2cc(NC(=O)Nc3cccc4ccccc34)ccc2O[C@@H]1CN(C)Cc1ccc(C(=O)O)cc1`, the cytotoxicity call was “inactive”.

On to `COc1cccc(S(=O)(=O)N(C)C[C@H]2Oc3ncc(-c4cccc(C(=O)N(C)C)c4)cc3C(=O)N([C@@H](C)CO)C[C@@H]2C)c1`, for which the cytotoxicity call was “inactive”.

Take `COc1cccc(S(=O)(=O)Nc2ccc3c(c2)[C@@H]2C[C@H](CC(=O)NCc4ccccc4F)O[C@H](CO)[C@@H]2O3)c1`: the cytotoxicity call was “inactive”.

In the case of `C[C@@H]1CCCCO[C@@H](CN(C)Cc2ccc(C(F)(F)F)cc2)[C@H](C)CN([C@@H](C)CO)C(=O)c2cc(NC(=O)Nc3ccc(C(F)(F)F)cc3)ccc2O1`, the cytotoxicity call was “active”.

For the compound `Cc1ccc(-c2ccc3c(c2)O[C@H](CN(C)C(=O)Nc2ccc(C(F)(F)F)cc2)[C@H](C)CN([C@@H](C)CO)S3(=O)=O)cc1`, the cytotoxicity call was “inactive”.

`COc1ccccc1S(=O)(=O)N(C)C[C@@H]1Oc2c(NC(=O)Nc3cccc4ccccc34)cccc2C(=O)N([C@@H](C)CO)C[C@H]1C`: the cytotoxicity call was “inactive”.

Take `C[C@@H]1CN([C@H](C)CO)C(=O)Cc2cc(NC(=O)CCC(F)(F)F)ccc2O[C@H]1CN(C)Cc1ccc(Oc2ccccc2)cc1`: the cytotoxicity call is “inactive”.

For the compound `C[C@H](CO)N1C[C@H](C)[C@@H](CN(C)C(=O)Nc2cccc3ccccc23)OCCCC[C@H](C)Oc2ccc(NC(=O)Nc3ccc(C(F)(F)F)cc3)cc2C1=O`, the cytotoxicity call was “inactive”.

For the compound `C=C(NC(=O)C(=C)NC(=O)c1csc(C2=N[C@@H]3c4csc(n4)[C@@H]4NC(=O)c5csc(n5)[C@H](C(C)(O)[C@@H](C)O)NC(=O)[C@H]5CSC(=N5)/C(=C/C)NC(=O)[C@H]([C@@H](C)O)NC(=O)c5csc(n5)[C@]3(CC2)NC(=O)[C@@H](C)NC(=O)C(=C)NC(=O)[C@@H](C)NC(=O)[C@@H]([C@H](C)CC)N[C@H]2C=Cc3c([C@@H](C)O)cc(nc3[C@@H]2O)C(=O)O[C@H]4C)n1)C(N)=O` (stereo partly specified), the cytotoxicity call is “inactive”.

For the compound `Cc1noc(C)c1NC(=O)Nc1ccc2c(c1)C(=O)N([C@@H](C)CO)C[C@H](C)[C@H](CN(C)S(=O)(=O)c1ccc(F)cc1)OCCCC[C@@H](C)O2`, the cytotoxicity call was “inactive”.

For the compound `CNc1ncnc2c1ncn2[C@@H]1O[C@H](CO)[C@@H](O)[C@H]1O`, the cytotoxicity call is “inactive”.

Consider `COc1ccc(S(=O)(=O)N(C)C[C@H]2Oc3ncc(-c4ccncc4)cc3C(=O)N([C@@H](C)CO)C[C@@H]2C)cc1`, for which the cytotoxicity call was “inactive”.

On to `C[C@@H]1CCCCO[C@H](CN(C)C(=O)CCC(F)(F)F)[C@H](C)CN([C@@H](C)CO)C(=O)c2cc(NC(=O)Nc3ccc4c(c3)OCO4)ccc2O1`, for which the cytotoxicity call is “inactive”.

Regarding `Cc1noc(C)c1NC(=O)Nc1cccc2c1O[C@@H](CN(C)S(=O)(=O)c1ccccc1)[C@@H](C)CN([C@H](C)CO)C2=O`, the cytotoxicity call is “inactive”.

With `CCOc1nc2ccccc2c(=O)n1CCO`, the cytotoxicity call is “inactive”.

Turning to `C[C@]12C[C@]3(O)O[C@@H](O1)[C@]1(COC(=O)c4ccccc4)[C@H]3C[C@@]12O[C@@H]1O[C@H](CO)[C@@H](O)[C@H](O)[C@H]1O`, the cytotoxicity call was “inactive”.

For the compound `C[C@H](CO)N1C[C@H](C)[C@@H](CN(C)C(=O)Nc2ccc3c(c2)OCO3)OCCCC[C@H](C)Oc2ccc(NC(=O)C3CCCCC3)cc2C1=O`, the cytotoxicity call is “inactive”.

As to `C[C@@H]1CN([C@@H](C)CO)C(=O)CCCn2cc(nn2)CO[C@@H]1CN(C)Cc1ccc2c(c1)OCCN2C`, the cytotoxicity call was “inactive”.

As to `Cn1ncc2c1CCCC2=O`, the cytotoxicity call is “inactive”.

In the case of `CC(C)C#Cc1cnc2c(c1)C(=O)N([C@@H](C)CO)C[C@H](C)[C@@H](CN(C)C(=O)c1ccc3c(c1)OCO3)O2`, the cytotoxicity call was “inactive”.

For the compound `C[C@@H]1CN([C@H](C)CO)C(=O)Cc2cc(NS(=O)(=O)c3ccc(Cl)cc3)ccc2O[C@H]1CN(C)Cc1ccc(Oc2ccccc2)cc1`, the cytotoxicity call is “active”.

For the compound `C[C@H]1CCCCO[C@H](CN(C)Cc2ccc(C(F)(F)F)cc2)[C@@H](C)CN([C@@H](C)CO)C(=O)c2cc(NC(=O)C3CCCCC3)ccc2O1`, the cytotoxicity call was “inactive”.

For `COc1ccc(NC(=O)N(C)C[C@H]2OCCCC[C@@H](C)Oc3ccc(NC(=O)C4CCCCC4)cc3C(=O)N([C@@H](C)CO)C[C@H]2C)cc1`, the cytotoxicity call is “inactive”.

`CSc1ccc2c(c1)N(CCC1CCCCN1C)c1ccccc1S2.Cl` (stereo unspecified): the cytotoxicity call was “inactive”.

As for `CCCCCCCCCCCCCCCC[N+](C)(C)C`, the cytotoxicity call is “active”.

Take `C[C@@H]1CN([C@H](C)CO)C(=O)CCCn2cc(nn2)CO[C@H]1CN(C)C(=O)Nc1ccnc(N2CCOCC2)c1`: the cytotoxicity call was “inactive”.

Consider `C[C@@H]1CN([C@H](C)CO)S(=O)(=O)c2ccc(C3=CCCC3)cc2O[C@H]1CN(C)C(=O)c1cnccn1`, for which the cytotoxicity call is “inactive”.

Take `Cc1ccc(S(=O)(=O)N(C)C[C@@H]2Oc3ccc(NC(=O)Nc4ccc(C(F)(F)F)cc4)cc3CC(=O)N([C@H](C)CO)C[C@@H]2C)cc1`: the cytotoxicity call is “active”.

On to `C[C@H](CO)N1C[C@H](C)[C@H](CN(C)C(=O)Nc2ccc(C(F)(F)F)cc2)Oc2ccc(NS(C)(=O)=O)cc2C1=O`, for which the cytotoxicity call was “inactive”.

`COc1ccc(cc1)CN1CC[C@]2(CC1)CN([C@@H](CO)c1[nH]c3cc(ccc3c12)OC)C(=O)Nc1ccc(cc1)F`: the cytotoxicity call is “inactive”.

In the case of `Cn1nc(-c2ccccn2)nc2c(=O)n(C)c(=O)nc1-2`, the cytotoxicity call is “active”.

With `O=C(C[C@@H]1CC[C@@H]2[C@H](COC[C@@H](O)CN2S(=O)(=O)c2ccc(F)cc2)O1)NCc1ccc(Cl)c(Cl)c1`, the cytotoxicity call was “inactive”.

In the case of `O=C(NCc1csnn1)c1csnn1`, the cytotoxicity call was “inactive”.

Turning to `Cc1ccc(S(=O)(=O)Nc2ccc3c(c2)CC(=O)N([C@H](C)CO)C[C@H](C)[C@H](CN(C)CC2CC2)O3)cc1`, the cytotoxicity call was “inactive”.

As for `C[C@@H]1CN([C@@H](C)CO)C(=O)c2cc(NC(=O)CCCN(C)C)ccc2O[C@H]1CN(C)Cc1ccc(C(=O)O)cc1`, the cytotoxicity call is “inactive”.

On to `C[C@H]1CN([C@@H](C)CO)C(=O)c2cccc(NC(=O)Nc3ccc(C(F)(F)F)cc3)c2O[C@@H]1CN(C)Cc1ccccc1`, for which the cytotoxicity call is “active”.

On to `CCNc1cc(=N)n(CC)c2n[nH]c(N)c12`, for which the cytotoxicity call is “inactive”.

On to `C[C@H]1CCCCO[C@@H](CN(C)Cc2ccc(C(F)(F)F)cc2)[C@@H](C)CN([C@@H](C)CO)C(=O)c2cc(NC(=O)Nc3ccc4c(c3)OCO4)ccc2O1`, for which the cytotoxicity call was “inactive”.

Take `COc1ccc([C@H]([C@H](Cc2ccccc2)OC(C)=O)N(CC#C[C@@H](O)c2ccccc2)[C@@H](Cc2ccccc2)C(OC)OC)cc1`: the cytotoxicity call is “inactive”.

`O=C(O)c1ccnc2nc[nH]c12`: the cytotoxicity call is “inactive”.

Take `C[C@@H]1CN([C@@H](C)CO)C(=O)c2cc(N(C)C)ccc2O[C@@H](C)CCCCO[C@@H]1CN(C)C(=O)CCCN(C)C`: the cytotoxicity call was “inactive”.

With `O=C(OC[C@H]1O[C@@H](OC(=O)c2cc(O)c(O)c(O)c2)[C@H](O)[C@@H](O)[C@@H]1O)c1cc(O)c(O)c(O)c1`, the cytotoxicity call is “inactive”.

Turning to `C[C@@H]1CN([C@H](C)CO)C(=O)Cc2cc(NS(C)(=O)=O)ccc2O[C@H]1CN(C)Cc1ccc(C(F)(F)F)cc1`, the cytotoxicity call is “inactive”.

On to `C[C@H]1CN([C@@H](C)CO)C(=O)c2cccc(NC(=O)Nc3cccc4ccccc34)c2O[C@@H]1CN(C)C(=O)Nc1ccc(C(F)(F)F)cc1`, for which the cytotoxicity call was “active”.
